# Records with an inconclusive call do not appear. The source made the active and inactive calls. Calls come from the whole dose curve; as a rule, active = well fitted activation curve with a large enough effect in the repeat runs; inconclusive = weak or mixed curves; inactive = flat fitted curve, though single readings scatter.
# Assay: A CellTox Green Cytotoxicity Assay to monitor cytotoxicity in HepG2 cells - 16 hour (AID 1224876); note: nearly all actives have a fitted effect of over 45% in size
# Details: CellTox Green fluorescence; series mostly up to 76.8 µM; cytotoxicity increase: at the top concentration
# Description: National Center for Advancing Translational Sciences [NCATS]
# NIH Chemical Genomics Center [NCGC]
# U.S. Environmental Protection Agency [EPA]
# National Institutes of Environmental Health Sciences [NIEHS]
# National Toxicology Program [NTP]
# Cell-based models are critical for drug discovery. Determining the natural cytotoxic effects resulting from test compounds is an essential research activity. A CellTox Green Cytotoxicity Assay to monitor cytotoxicity in real time of continues cell culture during 40 hours of the compound treatment was used to screen Tox21 10K library compounds in HepG2 cells. CellTox Green Cytotoxicity Assay is a nonlytic, homogeneous, biofluorescent method to measure cytotoxicity in cell culture after experimental manipulation. The assay system uses a proprietary asymmetric cyanine dye that is excluded from viable cells but preferentially stains the dead cell's DNA. […] Viable cells produce no appreciable increases in fluorescence. Therefore, the fluorescence signal produced by the binding interaction with dead cell DNA is proportional to cytotoxicity.
# The mixture of HepG2 cell suspension and reagents were dispensed at 600cells/6 ul/well in 1536-well tissue culture treated black solid bottom plates using a Multidrop dispenser. After the assay plates were incubated at a 37 C/5% CO2 incubator for 5 hours, 23 nL of compounds dissolved in DMSO, positive and negative controls was transferred to the assay plate by a pintool work station. The plates were incubated at 37 C for 40 hours. The fluorescence intensity were measured at 0h, 8h, 16h, 24h, 32h and 40h time points using ViewLux plate reader during compound treatment.
# % is set by controls: 0 for no effect and ±100 for the full control effect; potency is the fitted concentration of half-maximal effect.
Structure (SMILES),cytotoxicity increase,Potency
O=[N+]([O-])c1cccc(S(=O)(=O)O)c1,0.704% (inactive),–
NCCCN1CCOCC1,-0.235% (inactive),–
COc1ccc(-c2nc3ccc(C4=NNC(=O)CC4C)cc3[nH]2)cc1 (stereo not given),-2.64% [at 35.3 µM] (inactive),–
O=C1[C@H]2CCCC[C@H]2C(=O)N1CCCCN1CCN(c2nsc3ccccc23)CC1,1.2% [at 35.3 µM] (inactive),–
CC(=O)c1ccc2c(c1)N(CCCN(C)C)c1ccccc1S2,3.44% [at 35.3 µM] (inactive),–
COc1ccc(C)cc1[N+](=O)[O-],-2.75% (inactive),–
COC(=O)c1ccc(I)cc1S(=O)(=O)NC(=O)Nc1nc(C)nc(OC)n1,-0.31% (inactive),–
CCCCC(CC)CN1C(=O)C2C3C=CC(C3)C2C1=O (stereo not given),9.34% (inactive),–
CCOC(=O)C(F)(F)F,-1.3% (inactive),–
C#Cc1cccc(Nc2ncnc3cc(OCCOC)c(OCCOC)cc23)c1,5.89% [at 35.3 µM] (inactive),–
CN(Cc1ccc(C(C)(C)C)cc1)Cc1cccc2ccccc12,19.9% [at 35.3 µM] (inactive),–
C=CC(=O)OCCOc1ccccc1,-1.8% (inactive),–
Nc1c(CC(=O)O)cccc1C(=O)c1ccc(Br)cc1,0.0145% [at 35.3 µM] (inactive),–
CCCCC1=NC2(CCCC2)C(=O)N1Cc1ccc(-c2ccccc2-c2nn[nH]n2)cc1,1.79% [at 35.3 µM] (inactive),–
CNCCCN1c2ccccc2CCc2ccccc21,–,26.8 µM (active)
CCOC(=O)c1cccnc1,-6.74% [at 35.3 µM] (inactive),–
CCN(CC)CCNC(=O)c1cc(Br)c(N)cc1OC,5.58% [at 35.3 µM] (inactive),–
Nc1ncn([C@H]2C[C@H](O)[C@@H](CO)O2)c(=O)n1,3.7% [at 35.3 µM] (inactive),–
O=C(O)c1ccc(S(=O)(=O)O)cc1C(=O)O,-10.8% (inactive),–
O=P(O)(OCc1ccccc1)OCc1ccccc1,0.981% (inactive),–

Structure (SMILES),cytotoxicity increase,Potency
Clc1ccc(Cn2c(CN3CCCC3)nc3ccccc32)cc1,-15% [at 35.3 µM] (inactive),–
C=C1C(=C/C=C2\CCC[C@]3(C)[C@@H]([C@H](C)/C=C/[C@@H](O)C4CC4)CC[C@@H]23)C[C@@H](O)C[C@@H]1O,2.06% [at 35.3 µM] (inactive),–
Cc1oc2c(NC(=O)c3c(Cl)cccc3Cl)cccc2c1C(C)(C)O,14.7% (inactive),–
CCCCCCCC/C=C\CCCCCCCC(=O)OCC,1.68% (inactive),–
CCCCCCCCCc1ccc(OCCOCCO)cc1,–,20.5 µM (active)
CN(C)CCN(Cc1ccc(Cl)cc1)c1ccccn1,6.43% [at 35.3 µM] (inactive),–
CNCCCCOc1ccccc1Cc1ccccc1,–,23.9 µM (active)
O=C(O)CC(=O)C(=O)O,-15.6% (inactive),–
CC(=O)c1ccc2c(c1)N(CCCN1CCC(CCO)CC1)c1ccccc1S2,–,21.3 µM (active)
Nc1cccc([N+](=O)[O-])c1,0.24% (inactive),–
CCCOC(C(=O)OC1CCN(C)CC1)(c1ccccc1)c1ccccc1,–,19 µM (active)
COc1cc(Cl)ccc1Oc1ccc(Cl)cc1Cl,-9.14% (inactive),–
O[C@@H](COc1cccc2ncccc12)CN1CCN(C2c3ccccc3[C@@H]3[C@H](c4ccccc42)C3(F)F)CC1 (stereo not given in full),-1.84% [at 35.3 µM] (inactive),–
CCCCC/C=C\C/C=C\CCCCCCCC(=O)NC(C)c1ccccc1 (stereo not given),-16.7% [at 35.3 µM] (inactive),–
C=CC1CC2C=CC1C2 (stereo not given),-4.41% (inactive),–
CCC(C)c1cc(C(C)(C)C)c(O)c(C(C)(C)C)c1 (stereo not given),0.0448% (inactive),–
NC(N)=NCCC[C@H](N)C(=O)O,-5.32% [at 6.97 µM] (inactive),–
CCCCCCCCCCCC(=O)OC[C@@H](O)[C@H]1OC[C@H](OCCO)[C@H]1OCCO,6.51% (inactive),–
COc1ccc(C(=O)c2ccc(OC)cc2O)c(O)c1,6.91% (inactive),–
CCCCc1ncc(/C=C(\Cc2cccs2)C(=O)O)n1Cc1ccc(C(=O)O)cc1,-15.4% [at 35.3 µM] (inactive),–

# From PubChem BioAssay (Tox21)
